# From PubChem BioAssay
# Only some compounds are listed: those with a hit (about 2.2% of all), similar ones and a draw of the others.
# proKLK7 act = proKLK7 (human) activation, primary screen | P49862 | 370,000 compounds, 0.9% hits | AID 652039 | activation, % at 7 µM | purified proKLK7, EDANS-DABCYL substrate fluorescence; 100% is mature enzyme control, 0% vehicle;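 active means activation above the mean of all tested compounds plus 3 SD, computed per campaign excluding outliers beyond control limits, cut at about 13% in these data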
# ADAM10 inh = inhibitors of human ADAM10 | O14672 | recombinant ADAM10, EDANS/DABCYL FRET peptide cleavage, 3 h | inhibition, % at 7 µM | 370,000 compounds, 0.62% hits;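 active means inhibition above a per-campaign cutoff equal to the mean of compounds falling between control-based bounds plus 3 SD, cut at about 20% in these data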;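 further: 0% = DMSO wells while the 100% control is not disclosed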
# GC-B act = GC-B (human) receptor activation; P20594; HEK293-GC-B cells, CNP EC30, cGMP TR-FRET; 0% at EC30 CNP, 100% saturating CNP; activation, % at 10 µM; 370,000 compounds, 0.11% hits;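 active means activation at 10 µM reaching about 35% in either raw or pattern-adjusted values, limit read from the data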
# GC-A act = GC-A (human) enzyme activation; P16066; HEK293 GC-A cells, cGMP TR-FRET, EC30 ANP; 0% at EC30 ANP, 100% saturating ANP; activation, % at 10 µM; 370,000 compounds, 0.14% hits; AID 1671463; in the data active means activation above about 40%
# ADAM17 inh = inhibitors of human ADAM17; P78536; recombinant ADAM17, EDANS/DABCYL FRET peptide cleavage; inhibition, % at 6.95 µM; 370,000 compounds, 0.83% hits; AID 720648;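 active means inhibition above the mean of compounds lying between control limits plus 3 SD, set per campaign, cut at about 8.5% in these data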;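 further: 0% = DMSO-only wells as the low control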
# ADAM10 counter = inhibits human ADAM10 in ADAM17 exosite counter-screen; shares compounds with ADAM17 inh; recombinant ADAM10, EDANS/DABCYL FRET peptide cleavage, 3 h; inhibition, % at 6.95 µM; 2,900 compounds, 47% hits;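 active means mean inhibition over the triplicate runs exceeds the activity threshold set in the earlier primary screen, cut at about 20% in these data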;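 further: 0% = DMSO wells and 100% = marimastat wells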
# ADAM17 confirm = human ADAM17 inhibition, confirmation; 2,900 compounds, 65% hits; recombinant ADAM17, EDANS/DABCYL QFRET peptide cleavage; inhibition, % at 6.95 µM; shares compounds with ADAM17 inh; AID 743257;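 active means mean inhibition across replicates above the hit cutoff set in the primary screen, cut at about 8.5% in these data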;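 further: 0% = DMSO wells and 100% = marimastat wells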
# Active calls of the source: *; i = inactive; . = not tested or not shown.
SMILES,proKLK7 act,ADAM10 inh,GC-B act,GC-A act,ADAM17 inh,ADAM10 counter,ADAM17 confirm
OCc1cccc[n+]1CCc1ccccc1,0.5,-0.5,1.1,4.2,10.8*,-10.7,-0.9
Cc1ccccc1N1C(=O)CC(Nc2ccc3c(c2)OCO3)C1=O (stereo not given),0.1,4.6,2.3,0.7,-4.9,.,.
O=C(Cc1noc2ccccc12)NNC(=S)Nc1ccc(Cl)cc1,-0.1,13.7,0.6,-0.5,12.2*,3.2,0.8
COc1ccc(S[C@]2(C(=O)N3CCN(c4ncccn4)CC3)CC(=O)N(C(=O)c3ccccc3)[C@@H]2c2ccc(OC)cc2)cc1,-0.2,-5.3,0.0,0.2,3.8,.,.
CCN(C[C@H]1N[C@@](C)(C(=O)OC)[C@H]2C(=O)N(Cc3ccccc3)C(=O)[C@@H]12)S(=O)(=O)c1ccc(C(C)(C)C)cc1,0.4,15.4,0.5,-1.6,9.4*,20.8*,13.4*
CCOC(=O)N1CCN(C(=O)C[C@H]2C[C@@]3(C(=O)OC)C(=C[C@H](C(C)C)O[C@@H]3C3CC3)N(Cc3ccc(Cl)cc3Cl)C2=O)CC1,0.8,5.9,-9.2,-8.4,9.2*,18.1,12.5*
CCOC(=O)C1CCN(c2cc3c(cc2NC(=O)c2ccccc2Br)n(C)c(=O)n3C)CC1,2.7,-14.3,4.0,-1.5,-7.1,.,.
CN(Cc1ccccc1)S(=O)(=O)c1cccc(C(=O)OCC2CCCCC2)c1,-0.1,-0.6,5.1,-1.2,-2.2,.,.
COc1ccc2nc(NC(=O)C3CCN(S(=O)(=O)c4cnc[nH]4)CC3)sc2c1,0.4,-5.5,-4.0,7.6,-5.4,.,.
CCCCCCCCN1CN2Cc3ccc(C)cc3C2CS1(=O)=O (stereo not given),-0.1,4.7,-1.9,2.7,1.2,.,.
NS(=O)(=O)c1ccc(NC(=S)NNC(=O)CCC(=O)Nc2ccccc2Cl)cc1,-0.2,-12.9,0.5,3.5,-2.7,.,.
O=S(=O)(NCCc1csc(-c2ccc(C(F)(F)F)cc2)n1)c1ccc2c(c1)OCCO2,-0.7,-2.8,1.3,1.0,9.3*,7.5,10.4*
C[C@@H]1CC[C@]2(O[C@H](CCO)C[C@@H](O)[C@@H]2O)O1,0.3,7.9,2.8,-0.1,8.8*,10.0,4.5
Cc1ccccc1CN1CCCCC(NC(=O)Nc2ccccc2)C1=O (stereo not given),0.4,-0.9,-3.0,6.0,-1.1,.,.
COc1c(NC=O)c2c(c([N+](=O)[O-])c1OC)C(=O)OC2,-0.1,6.1,-2.6,-2.5,8.8*,-5.8,-1.7
CCCCCC(CC(=O)NO)C(=O)NC(C(=O)N1CCCC1CO)C(C)C (stereo not given),0.1,.,9.8,0.8,51.1*,.,63.7*
COC(=O)c1ccc(CN2C(=O)C(C)N(C(=O)c3c(F)cccc3F)c3ccccc32)cc1 (stereo not given),0.1,3.4,4.8,-0.6,11.3*,19.0,15.2*
O=C(CN1CCCc2ccccc21)NCc1ccc(Cl)cc1,0.2,-28.6,-4.8,-2.0,-7.7,.,.
Cc1c(C(=O)N2CCCCC2)oc2ccc(Br)cc12,-0.2,-8.2,-0.4,-1.2,-1.6,.,.
Cc1ccc(Cl)c(NC(=O)COC(=O)CNS(=O)(=O)/C=C/c2ccccc2)c1Cl,-0.2,7.0,-1.6,-4.1,9.1*,-4.4,1.7
Cc1cc(Cl)ccc1OCC(=O)OCC(=O)Nc1ccc(F)c([N+](=O)[O-])c1,-0.4,16.7,-5.2,5.6,9.0*,42.7*,18.0*
CCc1ccc(C(O)c2ncc(-c3cccc(C(F)(F)F)c3)[nH]2)cc1 (stereo not given),0.3,9.3,-4.2,-1.5,10.7*,21.3*,11.5*
COC(=O)C1=C(C)N(Cc2ccc(C(F)(F)F)cc2)C(=NCc2ccccc2C(F)(F)F)NC1c1cccc(Cl)c1 (stereo not given),-0.4,-2.8,-6.1,-4.2,-5.4,.,.
Cc1sc2nc(SCC(=O)OC(C)C)n(C)c(=O)c2c1C,-0.7,-4.5,-0.9,3.9,14.5*,-5.7,-0.8
CCCCC1(C)NC(=O)c2c(C)sc(C(=O)OCC)c2N1 (stereo not given),5.4,i,-9.9,-20.9,-170.0,.,.
SMILES,proKLK7 act,ADAM10 inh,GC-B act,GC-A act,ADAM17 inh,ADAM10 counter,ADAM17 confirm
Oc1ccc(C[C@H]2CNCCN2CCC23CC4CC(CC(C4)C2)C3)cc1,0.1,14.5,-1.4,0.3,10.7*,2.1,2.2
O=[N+]([O-])CC(c1ccccc1)P(=O)(c1ccccc1)c1ccccc1 (stereo not given),0.1,1.2,2.7,-6.0,15.9*,-2.5,32.0*
C[C@H]1C2CC(OC(=O)Nc3cccc(C(F)(F)F)c3)C(C2)[C@H]2CCCCN21 (stereo not given in full),-1.2,-7.6,-0.9,-4.3,-5.0,.,.
C=CC[C@H]1c2ccccc2[C@H]2N3N=Cc4ccccc4[C@H]3[C@H](CCCC)C(=O)N2N1C(=O)c1ccccc1,0.1,0.9,-20.1,-22.5,-1.5,.,.
CC(C)(C)OC(=O)C[C@H]1C/C=C\C[C@H](CC(=O)N[C@H](CO)Cc2ccccc2)C(=O)N[C@@H](Cc2ccccc2)COC1=O,-0.2,9.0,8.8,1.8,11.9*,4.2,4.3
COC(=O)c1cc2oc(C)cc2n1CC(=O)Nc1cc(C)cc(C)c1,5.4,8.5,-7.1,-24.1,9.6*,-17.0,-6.1
CSc1ccc(-c2csc(N3CCC(C(N)=O)CC3)n2)cc1,.,-25.7,-11.7,4.0,-6.5,.,.
COC(=O)[C@]12C[C@H](CC(=O)N3CCSCC3)C(=O)N(Cc3ccc4c(c3)OCO4)C1=C[C@H](C(C)C)O[C@@H]2C1CC1,0.2,-1.3,-16.1,-11.5,-8.8,.,.
Cc1ccc(S(=O)(=O)Nc2cc(Cl)c(O)c3ncccc23)cc1,5.3,11.1,-2.4,0.5,14.2*,8.4,16.7*
O=C(CSc1nnc(Cc2ccccc2)n1-c1cccc(Cl)c1)NNC(=O)Cc1ccccc1,-0.2,16.5,-7.3,0.8,15.0*,10.3,4.8
CN1c2ccccc2Sc2cc(N)ccc21,-0.4,9.7,-2.2,-5.9,2.3,.,.
Cc1csc(NC(=O)CSc2ccc([N+](=O)[O-])cn2)n1,0.3,11.2,-7.2,-1.1,8.7*,-0.4,1.0
N#CCC(CNc1ncc(C(F)(F)F)cc1Cl)OC(=O)c1ccc(Cl)cc1Cl (stereo not given),0.3,9.9,.,.,9.6*,40.6*,19.0*
NC(=NCCc1c[nH]c2ccccc12)NS(=O)(=O)c1ccc2ccccc2c1,0.3,14.9,-3.8,-1.9,9.9*,18.2,9.4*
CCC12OC(=N)C(C#N)(C1C)C(C#N)(C#N)C(c1ccccc1)O2 (stereo not given),12.2,i,-1.9,1.1,i,.,.
CC1Sc2ccc(S(=O)(=O)N3CCC(C(=O)NCC(C)c4ccccc4)CC3)cc2NC1=O (stereo not given),0.3,9.5,-0.9,-4.9,16.4*,-5.9,1.0
COc1ccc(C2Nc3ccccc3C(=O)N2Cc2ccccc2)cc1OC (stereo not given),-1.0,i,-6.5,-8.9,-401.2,.,.
